Test results: the supplement of paper PMC10338343
± gives the standard deviation.

The sequences below were run on MILI (PIWIL2) piRISC loaded with L1MC piRNA (26 nt) (assay: pre-steady-state target cleavage rate (min^-1); guide: L1MC piRNA 5'p-UAACUAAAUACUAUGCAAGCUGUAGG; MIWI and MILI are mouse PIWI proteins and EfPiwi is from a freshwater sponge; tags in brackets are library labels; higher = faster piRNA-guided slicing of the target). Settings: auxiliary factor: 500 nM mouse GTSF1.
How it was run: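 The method was Cleave-'n-Seq, in which uncleaved targets from a transcribed, DNA-blocked target RNA library were sequenced after exposure to active affinity-purified piRISC carrying one synthetic guide, with or without GTSF1 partner protein. Reactions contained 0.1 nM library, 1 nM piRISC and, where present, 500 nM GTSF1 in HEPES–potassium acetate buffer at 33 °C for 0–8 or 0–960 min. Reads were normalised to depth and to weakly complementary targets, three trials were pooled, and k3 was capped at 0.0001 min^-1. The pre-steady-state cleavage rate came from a burst-and-steady-state fit.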

| Sequence | pre-steady-state target cleavage rate |
| --- | --- |
| UCCUGGUACAGCUUGCUUAGAAUUUAGUUA | 0.181 ± 0.059 |
| UCCUGCUACAGCUUGCAUAGUAUUUAUUA | 0.0696 ± 0.017 |
| UCCUGGAACUGCUUGCAUAGUAUUUAGAAA | 0.103 ± 0.019 |
| UCCUGGAUGACCUUGCAUAGUAUUUACAAA | 0.114 ± 0.033 |
| UCCUGCUAGUCCUUGCAUAGUAUUUACAAA | 0.0056 ± 0.004 |
| UCCUGGAUGUCCUAGCAUUGUAUUUAGUUA | 0.0111 ± 0.0048 |
| UCCUGGAUGUGCUUGCAUAGUAUUUCGUUA | 0.0261 ± 0.0098 |
| UCCUGGAUGAGCAACCAUAGUAUUUAGUAA | 0.0492 ± 0.016 |
| UCCUGGAACAGCUUGCAUAGUAAAAUCAAA | 0.0152 ± 0.008 |
| UCCUGGAUCACCUUGCAUAGUAUUUACUUA | 0.0587 ± 0.017 |
| UCCUCCUACAGCUUCCAUAGUAUUUUGUUA | 0.0182 ± 0.0077 |
| UCCUGGAUGUCCUAGCAUAGUAUUUACUUA | 0.0287 ± 0.0091 |
| UCCUGGAACUCGUUGCAUAGUAUUUACAAA | 0.0537 ± 0.013 |
| UCCUCCUACAGCUUGCAUAGAAUUUACUUA | 0.0813 ± 0.022 |
| UCCUGGAUGUCGAAGCAUAGUAUAUAGUAA | 0.012 ± 0.0042 |
| UCCUGGUACAGCUUGCUAUGUAUUUAGUAA | 0.00603 ± 0.0046 |
| UCCUGGAUCUGCUUGCAUAGUAUUUACAAA | 0.104 ± 0.022 |
| UCCUGGAACAGCAACCAUAGUAUUUAGUAA | 0.143 ± 0.019 |
| UCCUCCUAGAGCUUGCAUAGUAUUAAGUUA | 0.279 ± 0.035 |

| Sequence | pre-steady-state target cleavage rate |
| --- | --- |
| UCCUGGAUGUCGAAGCAUAGUAAUUAGUUA | 0.00988 ± 0.0037 |
| UCCUGGAUGUCCAUGCAUAGUAUUUUGUUA | 0.00776 ± 0.0045 |
| UCCUGGAUGUGCUUGCAUAAUAUUUAGUUA | 0.158 ± 0.018 |
| UCCUCCUACAGCUUGCAUAGAUUUUACAAA | 0.0174 ± 0.0071 |
| UCCUGGAUGUCGAAGUCAUAGUAUUUAGUUA | 0.00447 ± 0.003 |
| UCCUGGAUGAGCUUGGAUAGUAUUAAGUUA | 0.0932 ± 0.022 |
| UCCUGGAACAGCUUGCUUAGAAUUUAGUUA | 0.0285 ± 0.0057 |
| UCCUGGAACAGCUUGCAUAGUUUUAGUUA | 0.0123 ± 0.0053 |
| UCCUGGAUCAGCUUGCUAUGUAUUUACAAA | 0.00475 ± 0.0036 |
| UCCUGGUUGAGCUUGCAUAGUAUUUAGAAA | 0.0925 ± 0.026 |
| UCCUGGAACAGCUUGCUAAGUAUUUACAAA | 0.0164 ± 0.0066 |
| UCCUGGAACAGCUUGCAUAGUAUUUAGUCUA | 0.055 ± 0.015 |
| UCCUGGAUGUCGAACCAUAGUAUUUGAGUUA | < 0.0001 |
| UCCUGGAUGUGCUUGCAUAGAAUUUAGUUA | 0.0203 ± 0.0071 |
| UCCUGGAUGUGCUUGCAUAGUAUUUUGUAA | 0.00939 ± 0.0045 |
| UCCUGGAUCAGCUUGCAUAGUAUAUACAAA | 0.0964 ± 0.023 |
| UCCUGGAACAGCUUGGAUAGUAUUUACUUA | 0.0413 ± 0.012 |
| UCCUGGAUGUCCUUGCAUAGUAAUUAGUAA | 0.0241 ± 0.0076 |
| UCCUCCUACAGCUUGCAUAGAUUUUUCAAA | 0.0441 ± 0.013 |
